These results are taken from PubChem BioAssay AID686979 (National Center for Advancing Translational Sciences (NCATS), 2013).

Structures are written as SMILES. Hit rate of the full screen: of about 420,000 compounds, about 50,000 (12%) were called active. A call without a number means that no potency is given here. Roughly 26% stayed inconclusive and do not appear here. This is one part of a sample in which actives are shown more often than they occur. Values without a mark were called inactive. The call rests on the fitted dose curve; in most records, active means well fitted inhibition curve with a large enough effect; inconclusive means small, poorly fitted or top-dose-only effect; inactive means flat fitted curve, though single readings scatter.
Potency means the concentration at half of the fitted maximal effect.

This test can be described thus: qHTS for Inhibitors of human tyrosyl-DNA phosphodiesterase 1 (TDP1): qHTS in cells in presence of CPT. Further: nearly all actives have a fitted effect of over 55% in size. Particulars: chicken DT40 Tdp1-/-;hTDP1 cells + 20 nM CPT, ATP luminescence, 48 h; series mostly up to 46.2 µM. The gist of the method:
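Chicken DT40 Tdp1-/- cells complemented with human TDP1, 400 cells/well, exposed to compounds plus 20 nM camptothecin for at least 48 h at 37 C; viability read as ATP content by CellTiter-Glo luminescence.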
On the technique in general: In qHTS, concentration-response curves come from the screen itself.
As to `NC(=O)C1CCN(C(=O)c2cn(-c3ccccc3)nc2-c2cccnc2)CC1`, the Potency entry was “inactive”.
The same measure, in the same setting: then `Cc1ccc(Cc2c(-c3ccco3)nc3ccc(Cl)cn23)cc1`, with 8.2 µM (active); and `Cc1cccc(NC(=O)CSc2nc3c(oc4ccccc43)c(=O)n2-c2ccc(F)cc2)c1`, with “inactive”; and `O=C(Nc1cccc2cccnc12)c1cccc2c(Br)cccc12`, with “inactive”.
As for `Cc1cccc(NC(=O)CSc2nc3c(c(=O)[nH]2)CCC3)c1C`, the Potency entry is “inactive”.
`O=C(Nc1ccccc1C(=O)NCC1CCCO1)c1ccccc1F` (configuration not stated): the Potency result was “inactive”.
Still for that read-out and setting: then `CCOC(=O)c1c(C)[nH]c(C(=O)OCC(=O)N2CCCC2=O)c1C`, with “inactive”.
Same read-out and setting: the same measure for `O=C(NCc1cccc(CNC(=O)Nc2cccc(O)c2)c1)Nc1cccc(O)c1`: “inactive”; for `O=C(c1ccncc1)c1ccc([N+](=O)[O-])cc1`: “inactive”.
As for `Cc1cnc(C(=O)N2CCOc3ccc(CN4CCCC(C(=O)c5cccnc5)C4)cc3C2)[nH]1` (configuration not stated), the activity change, negative = growth inhibition was -10% [at 9.04 µM].
As for `Cc1nc([N+](=O)[O-])nn1C12CC3CC(CC(Br)(C3)C1)C2`, the Potency was 23.1 µM (active).
Take `O=C(O)c1ccccc1-c1ccccc1C(=O)NCCc1ccccc1`: the Potency result was “inactive”.
As for `CCOC(=O)c1ccc(NC(=O)c2cc(=O)[nH]c3ccccc23)cc1`, the Potency entry is “inactive”.
The same measure, in the same setting: then `CCS(=O)(=O)c1ccc(-c2cccc(NC(=O)c3ccc(Br)o3)c2)nn1`, with “inactive”; and `CC(C)OC(=O)CN1C(=O)c2ccccc2C1=O`, with “inactive”; and `O=c1c2ccccc2nnn1CSc1nnnn1-c1ccccc1`, with “inactive”.
On the same count and under the same terms, the same measure for `O=C(N/N=C/c1ccc([N+](=O)[O-])o1)c1cn(-c2ccccc2)nc1-c1ccc(F)cc1`: 7.31 µM (active).
`CC1(C)CCSC(/C=C/c2ccccc2)=N1`: the Potency is 4.61 µM (active).
For the compound `COc1cccc(N2CC(C(=O)Nc3c(C)cccc3C)CC2=O)c1` (configuration not stated), the Potency entry was “inactive”.
Still for that read-out and setting: then `CCOC(=O)C1CCN(C(=O)C2CCCN(S(=O)(=O)c3ccc(OC)c(Cl)c3)C2)CC1` (configuration not stated), with 16.4 µM (active).
As to `CC(C)CCC(=O)Nc1cc(S(=O)(=O)N2CCOCC2)ccc1N1CCCC1`, the Potency entry is “inactive”.
For the compound `O=C(CSc1n[nH]c(-c2cccs2)n1)N1CCCCC1`, the Potency result was “inactive”.
The same measure, in the same setting: then `CCCCN1C(=O)C(CC(=O)NCc2cccs2)CC(C(=O)N2CCCCCC2)=C1C` (configuration not stated), with “inactive”; and `CN(C)N1C(N)=C(C#N)C(c2ccc(Br)cc2)C2=C1CCCC2=O` (configuration not stated), with “inactive”; and `O=S(=O)(c1ccc(OCC(O)CN2CCN(c3ccccc3Cl)CC2)cc1)N1CCOCC1` (configuration not stated), with 14.6 µM (active).
On the same count and under the same terms, the same measure for `Cc1ccc2[nH]c3c(=O)n(CC(=O)NC(C)C)ncc3c2c1`: “inactive”; for `O=C(COc1ccc(Br)cc1)OCC(=O)c1ccc[nH]1`: “inactive”.
`O=[N+]([O-])c1ccc(N2CCN(CC(O)COc3ccccc3)CC2)cc1` (configuration not stated): the Potency is 20.6 µM (active).
On the same count and under the same terms, then `O=C(Nc1nncs1)c1cccc(S(=O)(=O)N2CCCCC2)c1`, with “inactive”; and `Cc1sc2ncn(CC(=O)NCCN(C)C)c(=O)c2c1S(=O)(=O)N1CCC(C)CC1`, with “inactive”; and `O=C(Nc1ccccc1C(=O)N1CCCCC1)c1ccco1`, with “inactive”.
The same measure, in the same setting: then `CC1=C(C(=O)OCc2ccc(C)cc2)C(c2c(Cl)cccc2Cl)CC(=O)N1` (configuration not stated), with “inactive”; and `O=C(CCCCCn1c(=O)[nH]c2ccccc2c1=O)NCCc1c[nH]c2ccccc12`, with “inactive”; and `O=C(O)C1CC=C(Cl)CC1C(=O)NCc1ccccc1` (configuration not stated), with “inactive”.
The same measure, in the same setting: the same measure for `O=C(NNC(=O)c1ccccc1[N+](=O)[O-])Nc1ccccc1C(F)(F)F`: “inactive”; for `CC(=O)N1Cc2cc(C(=O)NCc3cccc(F)c3)nc(-c3cccc(C4=CCCC4)c3)c2[C@H]1CCO`: 18.4 µM (active); for `CCOc1ccc2[nH]c3nc(SCC(=O)NC4CCCC4)nnc3c2c1`: 5.17 µM (active).
`Cc1cc(C)cc(OCC(=O)Nc2nc(-c3ccc(F)cc3)ns2)c1`: the Potency entry is “inactive”.
On the same count and under the same terms, the same measure for `Cc1ccc2nc(/C(C#N)=C\c3ccc(OC(=O)c4cccs4)cc3)[nH]c2c1`: 14.6 µM (active).
Same read-out and setting: the same measure for `Cc1nc2ccccn2c(=O)c1NC(=O)c1cccs1`: “inactive”; for `COc1ccc(N(CC(=O)NC2CCCC2)C(=O)CS(=O)CC(=O)Nc2ccc3c(c2)OCO3)cc1` (configuration not stated): “inactive”; for `FC(F)(F)c1ccc2nnc(-c3c(Cl)cccc3Cl)n2c1`: “inactive”.
For `COc1ccc(N2CCN(C(=O)c3c(C)oc4nc(C)nc(N5CCCC5)c34)CC2)cc1`, the Potency result is “inactive”.
Same read-out and setting: the same measure for `O=C(CCC(=O)NNc1nc2ccccc2c2nc(-c3ccccc3)nn12)NCCCN1CCCC1=O`: “inactive”; for `COc1ccccc1S(=O)(=O)c1c(C)cc(C)[nH]c1=O`: “inactive”.
Still for that read-out and setting: then `O=S(=O)(Nc1n[nH]c(C(F)(F)F)n1)c1ccccc1`, with “inactive”; and `CCOC(=O)c1c(NC(=O)c2ccc(Br)o2)sc2c1CCCC2`, with “inactive”; and `COc1ccc(N2c3ccccc3CN(Cc3ccccc3)[C@@H](C)[C@H]2Cc2ccc(-c3ccccc3)cc2)cc1`, with 23.1 µM (active).
For the compound `Cc1[nH]n(-c2ccccc2)c(=O)c1N=Nc1ccccc1C(=O)N1CCCCC1`, the Potency result is “inactive”.
Regarding `CCOCCCNC(=O)c1cn(CC(C)C)c(=O)c2c1c1ccccc1n2C`, the Potency entry was “inactive”.
Still for that read-out and setting: the same measure for `Nc1nc(Nc2ccccc2)nc(NCCO)c1[N+](=O)[O-]`: “inactive”; for `CC1CCCCN1S(=O)(=O)c1ccc(C(=O)Nc2nnc(-c3cccs3)o2)cc1` (configuration not stated): 6.51 µM (active); for `CCCCn1c(=O)c2oc3ccccc3c2n(CC(=O)Nc2ccccc2OC)c1=O`: “inactive”.
The same measure, in the same setting: the same measure for `CCCCCCNC(=O)CSc1nccn1Cc1ccccc1`: “inactive”; for `COc1ccc(C(=O)Nc2c(Cl)cc(Cl)cc2C(=O)N2CCC(C)CC2)cc1`: “inactive”.
Still for that read-out and setting: the same measure for `COCC(C)OC(=O)c1c(N)n(CCCN2CCOCC2)c2nc3ccccc3nc12` (configuration not stated): “inactive”.
For the compound `CCCCOc1ccc(C(=O)Nc2cccc(-c3nc4ccccc4o3)c2C)cc1`, the Potency entry is “inactive”.
On the same count and under the same terms, then `CCc1ccccc1NC(=S)Nc1cc(OC)c(NC(=O)C(C)C)cc1OC`, with “inactive”; and `CSc1ncc(C(=O)NCCCc2ccccc2)c(C)n1`, with “inactive”; and `C[C@@H]1CN([C@@H](C)CO)S(=O)(=O)c2ccc(-c3ccc(C(=O)N(C)C)cc3)cc2O[C@@H]1CN(C)Cc1ccccc1C(=O)O`, with “inactive”.
On the same count and under the same terms, the same measure for `CCc1nc(-c2cc(S(=O)(=O)N3CCN(c4ccc(OC)cc4)CC3)ccc2OC)no1`: “inactive”.
Same read-out and setting: the same measure for `COc1cccc(C(=O)NNS(=O)(=O)c2ccc(F)cc2)c1`: “inactive”; for `Cc1ccc(-c2noc(CNC(=O)c3ccoc3C)n2)cc1`: “inactive”.
`Nc1ccc(S(=O)(=O)NC(=O)c2ccccc2)cc1`: the Potency result is “inactive”.
Same read-out and setting: then `Cn1c(=O)c(=O)n(C)c2cc(NC(=O)c3ccccc3Br)ccc21`, with “inactive”.
Same read-out and setting: then `O=C1Cc2cc(S(=O)(=O)Nc3cccc(F)c3)ccc2N1`, with “inactive”.
Same read-out and setting: the same measure for `CCCCC[C@H]1CN(C2CCCCC2)C(=O)[C@@H]1CC(=O)NCc1ccc(OC)cc1`: 16.4 µM (active).
